# Reference: PubChem BioAssay (EPA / NIEHS)
# The source made the active and inactive calls. How the source made its calls: active means hit-call score of the fitted dose curve at least 0.9, where 1 is the maximum; inactive means score below 0.9.
# Legend:
# [1] = BSK_hDFCGF_SRB: Viability Assessment in the BioMAP Diversity Plus: hDFCGF Assay (AID 2283061); conditions: primary human foreskin fibroblasts;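 further: cells exposed to compound for 24 h before the read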
# How it was run: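 SRB-based viability read on primary human skin fibroblasts at 24 h: TCA fixation, 0.1% dye, 560 nm. Gain or loss of signal is fitted against the DMSO negative control.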
# [2] = read-out: TIMP metallopeptidase inhibitor 1 (TIMP1), TIMP1 (gene 7076); test: BSK_hDFCGF_TIMP1: BioMAP Diversity Plus: hDFCGF Assay for TIMP metallopeptidase inhibitor 1 (TIMP1) Biomarker Activity (AID 2283062); conditions: primary human foreskin fibroblasts; actives raise or lower the signal
# How it was run: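 Bidirectional curve fitting against DMSO baseline yielded this endpoint, based on ELISA detection of TIMP-1 in primary human foreskin fibroblasts exposed to compound for 24 h.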
# [3] = read-out: Monokine induced gamma interferon (MIG), CXCL9 (gene 4283); test: BSK_hDFCGF_MIG: BioMAP Diversity Plus: hDFCGF Assay for Monokine induced gamma interferon (MIG) Biomarker Activity (AID 2283063); conditions: primary human foreskin fibroblasts; actives raise or lower the signal
# How it was run: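 Endpoint derived by bidirectional fitting relative to DMSO; MIG quantified via ELISA in primary human foreskin fibroblasts harvested 24 h after dosing.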
# [4] = read-out: Matrix Metallopeptidase 1 (MMP1), MMP1 (gene 4312); test: BSK_hDFCGF_MMP1: BioMAP Diversity Plus: hDFCGF Assay for Matrix Metallopeptidase 1 (MMP1) Biomarker Activity (AID 2283064); conditions: primary human foreskin fibroblasts; actives raise or lower the signal
# How it was run: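 Human foreskin fibroblasts exposed to chemical for 24 h; MMP1 detected by ELISA, with DMSO as baseline for bidirectional fitting.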
# [5] = read-out: Plasminogen activator inhibitor-1 (PAI1), SERPINE1 (gene 5054); test: BSK_hDFCGF_PAI1: BioMAP Diversity Plus: hDFCGF Assay for Plasminogen activator inhibitor-1 (PAI1) Biomarker Activity (AID 2283066); conditions: primary human foreskin fibroblasts; actives raise or lower the signal
# How it was run: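 Human skin fibroblast cultures receive chemical for 24 h before PAI-1 is measured by ELISA; signal changes are fitted bidirectionally against DMSO-treated wells.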
# [6] = read-out: Interferon-gamma inducible Protein 10 (IP10), CXCL10 (gene 3627); test: BSK_KF3CT_IP10: BioMAP Diversity Plus: KF3CT Assay for Interferon-gamma inducible Protein 10 (IP10) Biomarker Activity (AID 2283068); conditions: primary human keratinocytes with fibroblasts; actives raise or lower the signal
# How it was run: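 ELISA read-out of IP-10 after 24 h chemical dosing of human skin primary co-culture (keratinocytes, foreskin fibroblasts). Gain or loss of signal relative to DMSO, bidirectional curve fit.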
# [7] = BSK_KF3CT_SRB: Viability Assessment in the BioMAP Diversity Plus: KF3CT Assay (AID 2283069); conditions: primary human keratinocytes with fibroblasts;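 further: read 24 h after compound addition; fitted for both signal gain and loss against DMSO baseline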
# How it was run: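 Overt cytotoxicity is assessed as total protein by sulforhodamine B staining in parallel human skin co-cultures at 24 h after dosing. DMSO serves as negative control and baseline.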
# [8] = read-out: Interleukin-1 alpha (IL1a), IL1A (gene 3552); test: BSK_KF3CT_IL1a: BioMAP Diversity Plus: KF3CT Assay for Interleukin-1 alpha (IL1a) Biomarker Activity (AID 2283070); conditions: primary human keratinocytes with fibroblasts; actives raise or lower the signal
# How it was run: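 Readout is IL-1a level by ELISA, compared bidirectionally with DMSO as baseline. Cells: human keratinocytes co-cultured with foreskin fibroblasts, harvested 24 h post-dose.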
# [9] = read-out: Intercellular Adhesion Molecule 1 (ICAM1), ICAM1 (gene 3383); test: BSK_KF3CT_ICAM1: BioMAP Diversity Plus: KF3CT Assay for Intercellular Adhesion Molecule 1 (ICAM1) Biomarker Activity (AID 2283067); conditions: primary human keratinocytes with fibroblasts; actives raise or lower the signal
# How it was run: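 Bidirectional curve fitting against a DMSO baseline was applied to ICAM-1 ELISA signal from primary human skin co-cultures harvested 24 h after treatment, with SRB staining of parallel wells for overt cytotoxicity.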
# [10] = read-out: Vascular cell adhesion molecule 1 (VCAM1), VCAM1 (gene 7412); test: BSK_hDFCGF_VCAM1: BioMAP Diversity Plus: hDFCGF Assay for Vascular cell adhesion molecule 1 (VCAM1) Biomarker Activity (AID 2283065); conditions: primary human foreskin fibroblasts; actives raise or lower the signal;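 further: VCAM-1 protein level quantified by ELISA after 24 h chemical exposure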
# How it was run: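 Measured after 24 h chemical treatment of primary human skin fibroblasts, VCAM-1 was detected by ELISA and concentration-response analysed in both directions versus DMSO vehicle.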
structure (smiles),measurement,setting,value
COC(=O)N(C(=O)N1CO[C@@]2(C(=O)OC)Cc3cc(Cl)ccc3C2=N1)c1ccc(OC(F)(F)F)cc1,AC50,[1],3.65 µM (active)
same,outcome,[2],inactive
same,outcome,[3],inactive
same,outcome,[4],inactive
same,AC50,[5],5.54 µM (active)
same,AC50,[6],13.3 µM (active)
same,outcome,[7],inactive
same,outcome,[8],inactive
Clc1nc(Cl)nc(Nc2ccccc2Cl)n1,AC50,[1],31.7 µM (active)
same,outcome,[2],inactive
same,AC50,[3],29.1 µM (active)
same,outcome,[4],inactive
same,AC50,[5],27.2 µM (active)
same,outcome,[6],inactive
same,outcome,[7],inactive
same,outcome,[8],inactive
Cn1c(-c2ccccc2)cc(-c2ccccc2)[n+]1C,outcome,[1],inactive
same,AC50,[2],20 µM (active)
same,outcome,[3],inactive
same,outcome,[4],inactive
same,outcome,[5],inactive
same,outcome,[9],inactive
same,AC50,[6],7.72 µM (active)
same,outcome,[7],inactive
same,outcome,[8],inactive
Cc1cc(C)nc(Nc2ccccc2)n1,outcome,[1],inactive
same,outcome,[2],inactive
same,outcome,[3],inactive
same,outcome,[4],inactive
same,outcome,[5],inactive
same,outcome,[6],inactive
same,outcome,[7],inactive
same,outcome,[8],inactive
C=CCOC(=O)C(C)(C)OC(=O)c1cc(-n2c(=O)cc(C(F)(F)F)n(C)c2=O)ccc1Cl,outcome,[1],inactive
same,AC50,[2],30.3 µM (active)
same,outcome,[3],inactive
same,AC50,[4],3.97 µM (active)
same,AC50,[5],3.51 µM (active)
same,AC50,[6],6.34 µM (active)
same,outcome,[7],inactive
same,outcome,[8],inactive
CCOc1nc(C(Cl)(Cl)Cl)ns1,outcome,[1],inactive
same,outcome,[2],inactive
same,outcome,[3],inactive
same,outcome,[4],inactive
same,outcome,[5],inactive
same,outcome,[6],inactive
same,outcome,[7],inactive
same,outcome,[8],inactive
COCc1cnc(C2=NC(C)(C(C)C)C(=O)N2)c(C(=O)O)c1 (centres undefined),outcome,[1],inactive
same,outcome,[2],inactive
same,outcome,[3],inactive
same,outcome,[4],inactive
same,outcome,[5],inactive
same,AC50,[6],12.3 µM (active)
same,outcome,[7],inactive
same,outcome,[8],inactive
CC(C)Nc1nc(Cl)nc(NC(C)C)n1,outcome,[1],inactive
same,outcome,[2],inactive
same,outcome,[3],inactive
same,outcome,[4],inactive
same,outcome,[5],inactive
same,outcome,[9],inactive
same,outcome,[6],inactive
same,outcome,[7],inactive
same,outcome,[8],inactive
CS(=O)(=O)c1ccc(C(=O)C2C(=O)CCCC2=O)c([N+](=O)[O-])c1,outcome,[1],inactive
same,outcome,[2],inactive
same,outcome,[3],inactive
same,outcome,[4],inactive
same,outcome,[5],inactive
same,outcome,[6],inactive
same,outcome,[7],inactive
same,outcome,[8],inactive
CC(C)N1C(=O)c2ccccc2NS1(=O)=O,outcome,[1],inactive
same,AC50,[2],3.97 µM (active)
same,outcome,[3],inactive
same,outcome,[4],inactive
same,outcome,[5],inactive
same,outcome,[6],inactive
same,outcome,[7],inactive
same,outcome,[8],inactive
COC(=O)NC(=S)Nc1ccccc1NC(=S)NC(=O)OC,outcome,[1],inactive
same,outcome,[2],inactive
same,outcome,[3],inactive
same,AC50,[4],3.97 µM (active)
same,outcome,[5],inactive
same,outcome,[6],inactive
same,outcome,[7],inactive
same,outcome,[8],inactive
CC1(C)CCC(=Cc2ccc(Cl)cc2)C1(O)Cn1cncn1 (centres undefined),outcome,[1],inactive
same,outcome,[2],inactive
same,outcome,[3],inactive
same,outcome,[4],inactive
same,outcome,[5],inactive
same,outcome,[6],inactive
same,outcome,[7],inactive
same,outcome,[8],inactive
CC1(C)CON(Cc2ccccc2Cl)C1=O,outcome,[1],inactive
same,outcome,[3],inactive
same,AC50,[4],20 µM (active)
same,outcome,[5],inactive
same,outcome,[9],inactive
same,outcome,[6],inactive
same,outcome,[7],inactive
same,outcome,[8],inactive
Cc1cnc(C2=NC(C)(C(C)C)C(=O)N2)c(C(=O)O)c1 (centres undefined),outcome,[1],inactive
same,outcome,[2],inactive
same,outcome,[3],inactive
same,outcome,[4],inactive
same,outcome,[5],inactive
same,outcome,[9],inactive
same,outcome,[6],inactive
same,outcome,[7],inactive
same,outcome,[8],inactive
Cc1ccc(N=CN(C)C=Nc2ccc(C)cc2C)c(C)c1,AC50,[1],28.4 µM (active)
same,AC50,[2],31 µM (active)
same,AC50,[3],29.7 µM (active)
same,AC50,[4],33.2 µM (active)
same,AC50,[5],29.7 µM (active)
same,AC50,[6],32.7 µM (active)
same,AC50,[7],28.6 µM (active)
same,outcome,[8],inactive
CC(C)Oc1cccc(NC(=O)c2ccccc2C(F)(F)F)c1,AC50,[1],20 µM (active)
same,outcome,[2],inactive
same,outcome,[3],inactive
same,outcome,[4],inactive
same,outcome,[5],inactive
same,outcome,[6],inactive
same,outcome,[7],inactive
same,outcome,[8],inactive
CCOP(=S)(OCC)Oc1nc(Cl)n(C(C)C)n1,outcome,[1],inactive
same,outcome,[2],inactive
same,outcome,[3],inactive
same,outcome,[4],inactive
same,outcome,[5],inactive
same,outcome,[6],inactive
same,outcome,[7],inactive
same,outcome,[8],inactive
COCC(=O)N(c1c(C)cccc1C)C(C)C(=O)OC (centres undefined),outcome,[1],inactive
same,outcome,[2],inactive
same,outcome,[3],inactive
same,outcome,[4],inactive
same,outcome,[5],inactive
same,outcome,[9],inactive
same,outcome,[6],inactive
same,outcome,[7],inactive
same,outcome,[8],inactive
C=C(C)CN(CC)c1c([N+](=O)[O-])cc(C(F)(F)F)cc1[N+](=O)[O-],outcome,[1],inactive
same,outcome,[2],inactive
same,outcome,[3],inactive
same,AC50,[4],3.92 µM (active)
same,outcome,[5],inactive
same,AC50,[6],14.9 µM (active)
same,outcome,[7],inactive
same,outcome,[8],inactive
COP(=S)(OC)SCn1nnc2ccccc2c1=O,outcome,[1],inactive
same,outcome,[2],inactive
same,outcome,[3],inactive
same,outcome,[4],inactive
same,outcome,[5],inactive
same,outcome,[9],inactive
same,outcome,[6],inactive
same,outcome,[7],inactive
same,outcome,[8],inactive
COP(=S)(OC)Oc1ccc([N+](=O)[O-])c(C)c1,outcome,[1],inactive
same,outcome,[2],inactive
same,outcome,[3],inactive
same,outcome,[4],inactive
same,outcome,[5],inactive
same,outcome,[6],inactive
same,outcome,[7],inactive
same,outcome,[8],inactive
Nc1cnn(-c2ccccc2)c(=O)c1Cl,outcome,[1],inactive
same,outcome,[2],inactive
same,outcome,[3],inactive
same,outcome,[4],inactive
same,outcome,[5],inactive
same,outcome,[6],inactive
same,outcome,[7],inactive
same,outcome,[8],inactive
N#CN=C1SCCN1Cc1ccc(Cl)nc1,outcome,[1],inactive
same,outcome,[2],inactive
same,outcome,[3],inactive
same,outcome,[4],inactive
same,outcome,[5],inactive
same,outcome,[6],inactive
same,outcome,[7],inactive
same,outcome,[8],inactive
CSC(=O)c1c(C(F)F)nc(C(F)(F)F)c(C(=O)SC)c1CC(C)C,outcome,[1],inactive
same,outcome,[2],inactive
same,outcome,[3],inactive
same,AC50,[4],4.27 µM (active)
same,AC50,[5],26.9 µM (active)
same,outcome,[6],inactive
same,outcome,[7],inactive
same,outcome,[8],inactive
CNC(=O)Oc1cccc2ccccc12,outcome,[1],inactive
same,outcome,[3],inactive
same,AC50,[4],3.91 µM (active)
same,AC50,[10],20 µM (active)
same,outcome,[5],inactive
same,outcome,[6],inactive
same,outcome,[7],inactive
same,outcome,[8],inactive
CCOP(=O)(OCC)Oc1nc(Cl)c(Cl)cc1Cl,AC50,[1],36.3 µM (active)
same,outcome,[2],inactive
same,outcome,[3],inactive
same,outcome,[4],inactive
same,AC50,[5],20 µM (active)
same,outcome,[9],inactive
same,AC50,[6],19 µM (active)
same,AC50,[7],8.75 µM (active)
same,outcome,[8],inactive
CC(C)=CC1C(C(=O)OCc2coc(Cc3ccccc3)c2)C1(C)C (centres undefined),outcome,[1],inactive
same,outcome,[2],inactive
same,outcome,[3],inactive
same,outcome,[4],inactive
same,outcome,[5],inactive
same,outcome,[6],inactive
same,outcome,[7],inactive
same,outcome,[8],inactive
CC(C)C1(C)N=C(c2ncccc2C(=O)O)NC1=O (centres undefined),outcome,[1],inactive
same,outcome,[2],inactive
same,outcome,[3],inactive
same,outcome,[4],inactive
same,outcome,[5],inactive
same,outcome,[9],inactive
same,outcome,[6],inactive
same,outcome,[7],inactive
same,outcome,[8],inactive
CC(C)N1C(=O)N(c2ccccc2)CSC1=NC(C)(C)C,AC50,[1],32.7 µM (active)
same,outcome,[2],inactive
same,AC50,[3],31.6 µM (active)
same,outcome,[4],inactive
same,outcome,[5],inactive
same,AC50,[6],33.2 µM (active)
same,AC50,[7],30.8 µM (active)
same,AC50,[8],26.3 µM (active)
